Measurements taken from PubChem BioAssay.
Activity calls are given as the source filed them.

Key:
[1] = optical density shifts of acrAB sulA E. coli – strain DRC41, OD650, 48 h, E. coli filamentation inducer project, primary screen (AID 1152); conditions: higher = more signal, called active from +8 up or from −8 down;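 further: E. coli MC1000 strain DRC41 lacking acrAB efflux pump and sulA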
[2] = probe aLefty1 binding on compound microarray – biochemical, small-molecule microarray, 635/667 nm fluorescence, primary screen (AID 1153); conditions: higher = more signal;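 further: score merges spot fluorescence with signal-to-noise ratio from the scanned slide images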
[3] = plasmodial surface anion channel blockers, osmotic lysis – cell-based, P. falciparum Indochina, OD700, 1 h, primary screen (AID 1154); conditions: P. falciparum Indochina infected RBC osmotic lysis, higher = more signal, called active from +8 up or from −8 down
[4] = plasmodial surface anion channel blockers, osmotic lysis – cell-based, P. falciparum Indochina, OD700, 2 h, primary screen (AID 1155);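 further: lysis reports solute entry through the parasite surface anion channel PSAC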; conditions: P. falciparum Indochina infected erythrocytes, higher = more signal, called active from +8 up or from −8 down
[5] = changes in parasitized red cell lysis, either direction – P. falciparum Indochina, OD700, 3 h, PSAC antagonist project, primary screen (AID 1156); conditions: P. falciparum-infected erythrocytes, osmotic lysis, higher = more signal, called active from +8 up or from −8 down
[6] = plasmodial surface anion channel blockers, osmotic lysis – cell-based, P. falciparum Indochina, OD700, 18 h, primary screen (AID 1157); conditions: P. falciparum Indochina infected erythrocytes, osmotic lysis OD700, 18 h; higher = more signal, called active from +8 up or from −8 down
[7] = S6 kinase pathway phospho-S6 level changes – cell-based, A549, cytoblot, luminescence, serum-stimulated, primary screen (AID 1158); conditions: 5 h, higher = more signal;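 further: serum-stimulated A549 lung adenocarcinoma cells; signal is phosphorylated S6 detected by cytoblot immunostaining with HRP secondary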
[8] = molecular target: NADPH oxidase 2 (Homo sapiens) (UniProt P04839); test: compounds shifting NOX2 Amplex Red fluorescence – cell-based, HEK293-NOX2, PMA-stimulated, NOX inhibitor project, primary screen (AID 1159); conditions: 45 min, higher = more signal, called active from +8 up or from −8 down; further: test concentration not given here
[9] = molecular target: NADPH oxidase 4 (Homo sapiens) (UniProt Q9NPH5); test: compounds shifting NOX4 Amplex Red fluorescence – cell-based, HEK293-NOX4, tetracycline-induced, NOX inhibitor project, primary screen (AID 1160); conditions: HEK293-NOX4, Amplex Red H2O2 fluorescence, 45 min; higher = more signal, called active from +8 up or from −8 down
[10] = molecular target: NADPH oxidase 5 (Homo sapiens) (UniProt Q96PH1); test: compounds shifting NOX5 Amplex Red fluorescence – cell-based, HEK293-NOX5, NOX inhibitor project, primary screen (AID 1161); conditions: HEK293-NOX5, ionomycin, 45 min, higher = more signal
Sequence of NADPH oxidase 5 (Homo sapiens) (Q96PH1 whole entry, looked up): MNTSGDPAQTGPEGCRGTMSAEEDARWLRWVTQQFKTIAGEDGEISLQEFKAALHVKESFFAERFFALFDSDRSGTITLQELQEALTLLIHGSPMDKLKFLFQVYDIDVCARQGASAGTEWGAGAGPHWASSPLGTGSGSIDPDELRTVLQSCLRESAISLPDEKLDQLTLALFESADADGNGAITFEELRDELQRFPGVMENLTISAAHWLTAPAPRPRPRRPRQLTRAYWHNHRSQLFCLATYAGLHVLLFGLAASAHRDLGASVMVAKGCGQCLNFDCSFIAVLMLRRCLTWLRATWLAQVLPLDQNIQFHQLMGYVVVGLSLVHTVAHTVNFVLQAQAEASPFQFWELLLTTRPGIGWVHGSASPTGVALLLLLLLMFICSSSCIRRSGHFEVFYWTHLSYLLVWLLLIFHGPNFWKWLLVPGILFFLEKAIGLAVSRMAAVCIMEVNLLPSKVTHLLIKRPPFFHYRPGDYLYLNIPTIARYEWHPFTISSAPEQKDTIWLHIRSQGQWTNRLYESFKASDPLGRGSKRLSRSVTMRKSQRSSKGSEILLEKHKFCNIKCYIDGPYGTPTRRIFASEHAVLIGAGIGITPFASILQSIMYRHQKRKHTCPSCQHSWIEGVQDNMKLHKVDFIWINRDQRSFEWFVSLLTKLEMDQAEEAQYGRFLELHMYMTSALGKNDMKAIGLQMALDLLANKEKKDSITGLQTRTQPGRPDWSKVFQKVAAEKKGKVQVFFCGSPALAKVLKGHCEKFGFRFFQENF

Sequence of NADPH oxidase 4 (Homo sapiens) (Q9NPH5 whole entry, looked up): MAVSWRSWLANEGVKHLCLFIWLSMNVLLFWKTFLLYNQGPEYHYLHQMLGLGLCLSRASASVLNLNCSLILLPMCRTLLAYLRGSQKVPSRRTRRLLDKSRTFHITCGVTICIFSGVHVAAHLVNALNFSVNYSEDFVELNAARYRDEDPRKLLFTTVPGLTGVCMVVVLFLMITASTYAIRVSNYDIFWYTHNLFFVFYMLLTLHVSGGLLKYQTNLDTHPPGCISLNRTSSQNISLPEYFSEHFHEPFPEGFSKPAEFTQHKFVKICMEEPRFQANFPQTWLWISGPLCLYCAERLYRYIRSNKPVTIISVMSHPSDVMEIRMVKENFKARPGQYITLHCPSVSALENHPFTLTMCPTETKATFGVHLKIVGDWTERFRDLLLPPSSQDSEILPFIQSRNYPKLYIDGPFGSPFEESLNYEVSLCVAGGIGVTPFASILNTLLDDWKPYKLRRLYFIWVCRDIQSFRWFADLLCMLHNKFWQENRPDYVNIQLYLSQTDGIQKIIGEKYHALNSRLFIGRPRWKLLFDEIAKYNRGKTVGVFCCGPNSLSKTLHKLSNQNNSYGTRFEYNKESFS
Sequence of NADPH oxidase 2 (Homo sapiens) (P04839 whole entry, looked up): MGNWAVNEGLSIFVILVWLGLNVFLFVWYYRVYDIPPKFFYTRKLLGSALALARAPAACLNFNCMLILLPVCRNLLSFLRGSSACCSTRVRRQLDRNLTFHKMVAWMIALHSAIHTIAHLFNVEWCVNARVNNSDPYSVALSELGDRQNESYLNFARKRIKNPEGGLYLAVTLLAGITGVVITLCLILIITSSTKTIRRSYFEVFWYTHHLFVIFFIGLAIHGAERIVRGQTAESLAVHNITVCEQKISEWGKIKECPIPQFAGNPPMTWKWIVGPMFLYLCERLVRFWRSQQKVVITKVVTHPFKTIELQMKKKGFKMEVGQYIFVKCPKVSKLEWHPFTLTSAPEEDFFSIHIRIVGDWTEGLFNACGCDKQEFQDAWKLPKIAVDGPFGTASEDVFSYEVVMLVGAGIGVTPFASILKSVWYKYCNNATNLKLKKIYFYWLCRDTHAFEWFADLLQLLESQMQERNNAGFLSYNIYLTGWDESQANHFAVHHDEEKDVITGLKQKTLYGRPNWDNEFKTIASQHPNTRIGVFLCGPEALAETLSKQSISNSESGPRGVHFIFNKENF

Row | Structure (SMILES) | z-score [1] | composite z-score [2] | z-score [3] | z-score [4] | z-score [5] | z-score [6] | z-score [7] | z-score [8] | z-score [9] | z-score [10]
1 | COc1ccc(O[C@H]2C=C[C@@H](c3ccccc3)O[C@@H]2COC(=O)NCc2cccc3ccccc23)cc1 | -0.286 (inactive) | -0.0046 | 2.71 (inactive) | 0.896 (inactive) | -0.119 (inactive) | 0.515 (inactive) | -0.553 | 0.5 (inactive) | -0.0581 (inactive) | -0.406
2 | CO[C@@H]1COC(=O)CC=C[C@H](C)[C@H](OC)COC(=O)[C@@H]2CCCN2C(=O)CC=C[C@H]1C | -0.2 (inactive) | -0.276 | 0.521 (inactive) | 0.457 (inactive) | -0.0249 (inactive) | 0.158 (inactive) | -0.0291 | 1.18 (inactive) | -0.686 (inactive) | 0.294
3 | CC(CCN1CCCc2nc(C)c(C)cc21)=NOC[C@@H](O)COCc1ccco1 | 0.768 (inactive) | 1.95 | 3.52 (inactive) | 0.281 (inactive) | 0.453 (inactive) | 0.22 (inactive) | -0.815 | -0.869 (inactive) | -0.583 (inactive) | -0.144
4 | C[C@H]1CC[C@H]2C(=O)O[C@H](CO)CN2[C@@H]1c1ccc(Br)cc1 | -0.0016 (inactive) | 0.0012 | 1.51 (inactive) | 0.939 (inactive) | 0.0454 (inactive) | 0.49 (inactive) | -0.337 | -0.431 (inactive) | -0.191 (inactive) | -0.489
5 | C[C@H]1CC[C@H]2C(=O)N[C@H](Cc3ccccc3)C(=O)N2[C@@H]1c1ccccc1 | 0.584 (inactive) | -0.108 | -0.189 (inactive) | 0.405 (inactive) | -0.304 (inactive) | 0.294 (inactive) | -0.0623 | 0.727 (inactive) | -0.32 (inactive) | -0.119
6 | CCOC(=O)[C@H](Cc1ccccc1)NC(=O)CCC1CC(OC(=O)NCCc2ccc(F)cc2)CC2(CCCC(COC(=O)NCc3cccc(C(F)(F)F)c3)O2)O1 (stereo not given in full) | 0.048 (inactive) | 0.0834 | -1.14 (inactive) | 0.277 (inactive) | -0.017 (inactive) | 0.344 (inactive) | -0.354 | 0.575 (inactive) | 0.488 (inactive) | 0.837
7 | Cc1ccc(C(C)C)n1C(=O)OC(C)(C)C | -0.241 (inactive) | -0.0934 | -0.446 (inactive) | -1.44 (inactive) | -0.165 (inactive) | -1.53 (inactive) | 1.04 | -0.137 (inactive) | 0.209 (inactive) | 0.674
8 | CC(C)=CCCC(C)=CCON=C1C[C@@H](O)[C@@H](O)[C@@H]2[C@@H]3C(=O)N(Cc4ccc5c(c4)OCO5)C(=O)[C@@H]3CC[C@H]12 | -0.171 (inactive) | -0.202 | 11.1 (active) | 1.73 (inactive) | 1.64 (inactive) | 0.844 (inactive) | -0.429 | -0.344 (inactive) | -2.35 (inactive) | -4.13
9 | CC(C)CON=C1[C@H]2CCn3c(=O)n(C)c(=O)n3[C@H]2[C@H](O)[C@@H]2O[C@H]12 | -0.0031 (inactive) | -0.0559 | -0.399 (inactive) | -0.165 (inactive) | -0.607 (inactive) | -0.162 (inactive) | -0.445 | -0.5 (inactive) | 0.0343 (inactive) | -0.0469
10 | COC(=O)CC=C[C@@H](C)[C@@H](C=NOC(C)CN1CCCCc2nc(C)c(C)cc21)OC (stereo not given in full) | -0.0952 (inactive) | -0.0501 | 1.78 (inactive) | 0.322 (inactive) | -0.29 (inactive) | 0.441 (inactive) | -0.637 | -2.01 (inactive) | -0.392 (inactive) | -1.52
11 | COc1ccc(O[C@H]2C=C[C@@H](c3ccccc3)O[C@@H]2CO)cc1 | 0.0426 (inactive) | -0.0501 | 2.91 (inactive) | 1.29 (inactive) | -0.0071 (inactive) | 0.64 (inactive) | -0.781 | -0.242 (inactive) | -0.634 (inactive) | -2.07
12 | CCCNC(=O)OC[C@H]1O[C@H](CCON=C2c3cc(OC)ccc3O[C@H](c3cccc(OC)c3)[C@H]2O)C=C[C@@H]1Oc1ccc(OC)cc1 | 0.447 (inactive) | -0.0637 | 3.13 (inactive) | 0.855 (inactive) | 0.431 (inactive) | 0.563 (inactive) | -0.641 | 0.461 (inactive) | 0.455 (inactive) | -0.473
13 | CCCC[C@H]1CN2[C@@H](CC[C@@H](C)[C@@H]2c2ccc(Br)cc2)C(=O)O1 | -0.461 (inactive) | -0.0275 | 2.91 (inactive) | 0.809 (inactive) | -0.192 (inactive) | 0.711 (inactive) | -0.46 | 1.43 (inactive) | 0.516 (inactive) | 1.47
14 | CCOC(=O)[C@H](Cc1ccccc1)NC(=O)CCC1CC(OC(=O)NCc2cccc3ccccc23)CC2(CCCC(COC(=O)NCCOc3ccccc3)O2)O1 (stereo not given in full) | -1.98 (inactive) | -0.0094 | -0.623 (inactive) | -0.824 (inactive) | 0.48 (inactive) | -1.33 (inactive) | 1.01 | 0.0124 (inactive) | 0.762 (inactive) | 1.06
15 | CCOC(=O)[C@H](Cc1ccccc1)NC(=O)CCC1CC(OC(=O)NCCc2ccc(F)cc2)CC2(CCCC(COC(=O)NCCC(C)C)O2)O1 (stereo not given in full) | -0.15 (inactive) | 0.145 | -1.5 (inactive) | -0.302 (inactive) | 0.005 (inactive) | 0.0777 (inactive) | 0.429 | -0.0979 (inactive) | 0.397 (inactive) | 0.7
16 | CCCCOC(OCCCC)C(O)CSc1ccc2ccccc2c1 (stereo not given) | 0.278 (inactive) | -0.103 | 5.46 (inactive) | 0.667 (inactive) | -1.43 (inactive) | 0.248 (inactive) | -0.455 | -0.28 (inactive) | -0.657 (inactive) | -3.7
